Records with an inconclusive call do not appear. Active and inactive are the calls of the source. Unless noted, the call rests on the fitted dose curve; in most records, active means well fitted curve in the direction sought with a large enough effect; inconclusive means small, poorly fitted or top-dose-only effect, or another doubt; inactive means no such curve, though single readings can be large; an effect the other way counts as inactive or inconclusive.
What was measured:
[1] = Primary qHTS for inhibitors of La Crosse Virus (LACV) - induced cell death in SH-SY5Y cells (AID 1508616);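 further: top concentration of the series differs between compounds; higher means more rescue of cells from virus-induced death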
Procedure, shortened: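 Protection against LACV-induced cell death is scored in SH-SY5Y cells exposed to compounds and virus (0.01 MOI) for 6 days. Data normalized to virus-infected DMSO wells and virus-free DMSO wells.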

[2] = target: Calcium and integrin-binding protein 1 (Homo sapiens) (UniProt Q99828); test: Primary qHTS for Identification of Calcium Integrin Binding Protein 1 (CIB1) Competitor (AID 1508620);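 further: GST tagged CIB1 binding a fluorescein labelled alphaIIb integrin peptide tracer; top concentration of the series differs between compounds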
Procedure, shortened: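 Fluorescence polarization competition: GST-tagged CIB1 (1 uM final) preincubated with compound 15 min at room temperature, then FITC-labelled alphaIIb peptide (100 nM final) added. After 15 min at room temperature, polarization read at Ex 480/Em 540.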

[3] = Primary qHTS for small molecule stabilizers of the endoplasmic reticulum resident proteome: Secreted ER Calcium Modulated Protein (SERCaMP) assay (AID 1508630)
Procedure, shortened: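 GLuc-SERCaMP-expressing SH-SY5Y cells, pretreated 16 h with compound, are challenged with thapsigargin to empty ER calcium stores; after 4 h, coelenterazine is added directly to the medium and luminescence is imaged.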

[4] = A High-Content qHTS Against Drug Library for the Identification of Small Molecules that Inhibit DYT1 Early Onset Primary Dystonia-Associated Cell Pathology (AID 1645839; calls by dose curve; further: series mostly up to about 46 µM)
Procedure, shortened: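 Flp-In T-REx 293 cells with tetracycline-inducible EGFP-delE hTOR1A (WT EGFP-hTOR1A as reference), 800 cells/well; compound added with tetracycline, 48 h at 37 C. Fixed, permeabilized cells imaged; %pathology (punctate TorsinA) primary, cell count counterscreen.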

[5] = Counterscreen qHTS for small molecule stabilizers of the endoplasmic reticulum resident proteome: GLuc-NoTag assay (AID 1508627);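 further: SH-SY5Y cells given compound then 100 nM thapsigargin to empty ER calcium; series mostly up to about 76 µM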
Procedure, shortened: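 SH-SY5Y cells stably expressing constitutively secreted GLuc without SERCaMP tag, exposed to compound for 19 hr, then to 100 nM thapsigargin for 4 hr at 37C. Medium luciferase was read by coelenterazine luminescence without lysis.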

[6] = Confirmatory qHTS for small molecule stabilizers of the endoplasmic reticulum resident proteome: Secreted ER Calcium Modulated Protein (SERCaMP) assay (AID 1508628); further: series mostly up to about 76 µM; nearly all actives have a fitted effect of over 40% in size
Procedure, shortened: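 SH-SY5Y cells stably expressing GLuc-SERCaMP, treated 16 h with compound (primary 1.53, 7.67, 38.3 uM; confirmation 11 concentrations, up to 76.6 uM), then 100 nM thapsigargin for 4 h. Secreted Gaussia luciferase in medium read by coelenterazine luminescence.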

Measured: Potency

Calcium and integrin-binding protein 1 (Homo sapiens), sequence (Q99828 whole entry, looked up): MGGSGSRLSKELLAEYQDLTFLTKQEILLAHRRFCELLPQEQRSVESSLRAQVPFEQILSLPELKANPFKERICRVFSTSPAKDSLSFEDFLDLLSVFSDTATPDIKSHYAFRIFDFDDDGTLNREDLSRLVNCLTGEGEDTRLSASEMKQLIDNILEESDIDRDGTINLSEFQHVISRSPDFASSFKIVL

CCOC(=O)[C@H](CCc1ccccc1)N[C@H]1CS[C@H](c2cccs2)CN(CC(=O)O)C1=O
inactive: [1] | [2] | [3] | [4]

Cn1nnc2c(C(N)=O)ncn2c1=O
inactive: [1] | [2] | [3] | [4]

Cc1ncc([N+](=O)[O-])n1CCO
inactive: [1] | [2] | [3] | [4]

O=P(O)(O)C(O)(Cc1cccnc1)P(=O)(O)O
inactive: [1] | [2] | [3] | [4]

CCOC(=O)c1ccc(C#Cc2ccc3c(c2)C(C)(C)CCS3)nc1
inactive: [1] | [2] | [3] | [4]

COc1cnc(NS(=O)(=O)c2ccc(N)cc2)nc1
inactive: [1] | [2] | [3] | [4]

CC(C)Cn1cnc2c(N)nc3ccccc3c21
inactive: [1] | [2] | [3] | [4]

CC[C@H](NC(C)C)[C@H](O)c1ccc(O)c2[nH]c(=O)ccc12
inactive: [1] | [2] | [3] | [4]

COc1cccc(N(C)C(=S)Oc2ccc3c(c2)CCCC3)n1
inactive: [1] | [2] | [3] | [4]

O=NN(CCCl)C(=O)NC1CCCCC1
inactive: [1] | [2] | [3] | [4]

Cc1nnc(C(=O)NC(C)(C)c2nc(C(=O)NCc3ccc(F)cc3)c(O)c(=O)n2C)o1
inactive: [1] | [2] | [3] | [4]

COc1nc(N)nc2c1ncn2[C@@H]1O[C@H](CO)[C@@H](O)[C@@H]1O
inactive: [1] | [2] | [3] | [4]

COc1ccc2c(c1)c(CC(=O)OCC(=O)O)c(C)n2C(=O)c1ccc(Cl)cc1
inactive: [1] | [2] | [3] | [4]

CC(C)OC(=O)C(C(=O)OC(C)C)=C1SC=CS1
inactive: [1] | [2] | [3] | [4]

COc1ccc2cc3[n+](cc2c1OC)CCc1cc2c(cc1-3)OCO2
inactive: [1] | [2] | [3] | [4]

Cc1cccc(Nc2ccncc2S(=O)(=O)NC(=O)NC(C)C)c1
inactive: [1] | [2] | [3] | [4]

CS(=O)(=O)c1ccc([C@@H](O)[C@@H](CO)NC(=O)C(Cl)Cl)cc1
inactive: [1] | [2] | [3] | [4]

CC(C)(C#N)c1cc(Cn2cncn2)cc(C(C)(C)C#N)c1
inactive: [1] | [2] | [3] | [4]

CNC1CCCN(c2c(F)cc3c(=O)c(C(=O)O)cn(C4CC4)c3c2OC)C1 (stereo not drawn)
inactive: [1] | [2] | [3] | [4]

COc1cc([C@@H]2c3cc4c(cc3[C@H](O)[C@H]3COC(=O)[C@H]23)OCO4)cc(OC)c1OC
inactive: [1] | [2] | [3] | [4]

CC(C)OC(=O)OCOP(=O)(CO[C@H](C)Cn1cnc2c(N)ncnc21)OCOC(=O)OC(C)C
inactive: [1] | [2] | [3] | [4]

COC(c1ccccc1)(c1ccccc1)[C@H](Oc1nc(C)cc(C)n1)C(=O)O
inactive: [1] | [2] | [3]

CC(=O)[C@H]1CC[C@H]2[C@@H]3CC=C4C[C@@H](O)CC[C@]4(C)[C@H]3CC[C@]12C
inactive: [1] | [2] | [3] | [4]

CCOC(=O)[C@H](CCc1ccccc1)N[C@H]1CCc2ccccc2N(CC(=O)O)C1=O
inactive: [1] | [2] | [3]

NC(=O)c1cccnc1
inactive: [1] | [2] | [3] | [4]

O=C(NCC1CN(c2ccc(N3CCOCC3=O)cc2)C(=O)O1)c1ccc(Cl)s1 (stereo not drawn)
inactive: [1] | [2] | [3] | [4]

NC(N)=NC(N)=NCCc1ccccc1
inactive: [1] | [2] | [3] | [4]

CC(=O)CC(c1ccccc1)c1c(O)c2ccccc2oc1=O (stereo not drawn)
inactive: [1] | [2] | [3] | [4]

C[C@]12C=CC(=O)C=C1CC[C@@H]1[C@@H]2C(=O)C[C@@]2(C)[C@H]1CC[C@]2(O)C(=O)CO
inactive: [1] | [2] | [3] | [4]

Nc1ccc(S(=O)(=O)Nc2ccccn2)cc1
inactive: [1] | [3] | [4]

O=C(O)c1cccnc1
inactive: [2] | [3] | [4]

COc1cc2c(Nc3ccc(Br)cc3F)ncnc2cc1OCC1CCN(C)CC1
inactive: [2] | [3] | [4]

CNCC[C@H](Oc1cccc2ccccc12)c1cccs1
inactive: [2] | [5] | [6] | [3]

CCc1c2c(nc3ccc(OC(=O)N4CCC(N5CCCCC5)CC4)cc13)-c1cc3c(c(=O)n1C2)COC(=O)[C@]3(O)CC
inactive: [3]

CN1CCN(c2c(F)cc3c(=O)c(C(=O)O)cn(CCF)c3c2F)CC1
inactive: [1] | [3]

COc1cc(NS(=O)(=O)c2ccc(N)cc2)nc(OC)n1
inactive: [1] | [2] | [3] | [4]

Cc1nnc(NS(=O)(=O)c2ccc(N)cc2)s1
inactive: [1] | [2] | [3] | [4]

From PubChem BioAssay (NCATS)
